Data on seven molecules can be found in PubChem BioAssay (EPA / NIEHS).

The source made the active and inactive calls. Rule for the calls: active = hit-call score of the fitted dose curve at least 0.9, where 1 is the maximum; inactive = score below 0.9.

Read-out in experiment [1]: Monocyte Chemoattractant Protein-1 (MCP1), CCL2 (gene 6347)
The experiment is described as follows: BSK_LPS_MCP1: BioMAP Diversity Plus: LPS Assay for Monocyte Chemoattractant Protein-1 (MCP1) Biomarker Activity (AID 2283081).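 For AC50: secreted MCP-1 protein quantified by ELISA in culture supernatant.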 The note with it: primary human HUVEC with PBMC; actives raise or lower the signal. The method, boiled down: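 Secreted MCP-1 read by ELISA at 24 h post-dosing in an LPS-activated co-culture of endothelial cells with peripheral blood mononuclear cells. Fits run in both directions, DMSO as baseline; parallel SRB staining tracks overt cytotoxicity.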

Experiment [2] can be described thus: BSK_LPS_PGE2: BioMAP Diversity Plus: LPS Assay for Prostaglandin E2 (PGE2) Biomarker Activity (AID 2283082).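 For AC50: secreted prostaglandin E2 measured by ELISA in LPS-stimulated co-culture.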 To be noted: primary human HUVEC with PBMC; actives raise or lower the signal. The method, boiled down:
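HUVEC plus PBMC co-culture stimulated with LPS; secreted PGE2 quantified by ELISA 24 h after chemical dosing. Activity fitted bidirectionally against DMSO as negative control and baseline; parallel SRB total-protein staining served as cytotoxicity check.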

Read-out in experiment [3]: Macrophage colony-stimulating factor (MCSF), CSF1 (gene 1435)
The experiment is described as follows: BSK_LPS_MCSF: BioMAP Diversity Plus: LPS Assay for Macrophage colony-stimulating factor (MCSF) Biomarker Activity (AID 2283083). The note with it: primary human HUVEC with PBMC; actives raise or lower the signal. Summed up: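 Bidirectional fitting against DMSO was applied to M-CSF levels read by ELISA at 24 h post-dose. The system pairs human umbilical vein endothelium with peripheral blood mononuclear cells; parallel SRB staining tracked cytotoxicity.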

Read-out in experiment [4]: Tissue Factor, F3 (gene 2152)
Nature of the experiment: BSK_LPS_TissueFactor: BioMAP Diversity Plus: LPS Assay for Tissue Factor Biomarker Activity (AID 2283084). The note with it: primary human HUVEC with PBMC; actives raise or lower the signal. Summed up:
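Compound was added to an endothelial cell/PBMC co-culture, and after 24 h tissue factor (CD142) was read by ELISA. Gain or loss of signal was fitted against a DMSO baseline, and parallel SRB staining (560 nm) tracked overt cytotoxicity.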

Read-out in experiment [5]: Tumor necrosis factor (Homo sapiens) (UniProt P01375)
Nature of the experiment: BSK_LPS_TNFa: BioMAP Diversity Plus: LPS Assay for Tumour Necrosis Factor alpha (TNFa) Biomarker Activity (AID 2283085). The note with it: primary human HUVEC with PBMC; actives raise or lower the signal. Summed up:
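Human umbilical vein endothelial cells co-cultured with PBMC were exposed to test chemical and TNFa measured by ELISA 24 h after dosing. Bidirectional curve fitting was done relative to DMSO as negative control and baseline.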

Read-out in experiment [6]: Vascular cell adhesion molecule 1 (VCAM1), VCAM1 (gene 7412)
Nature of the experiment: BSK_LPS_VCAM1: BioMAP Diversity Plus: LPS Assay for Vascular cell adhesion molecule 1 (VCAM1) Biomarker Activity (AID 2283086). The note with it: primary human HUVEC with PBMC; actives raise or lower the signal. The method, boiled down: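 Human umbilical vein endothelial cells co-cultured with peripheral blood mononuclear cells under LPS stimulation were exposed to test chemical for 24 h. VCAM-1 levels were then measured by ELISA, with bidirectional curve fitting relative to DMSO as negative control and baseline.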

Read-out in a further experiment: CD38, CD38 (gene 952)
The experiment is described as follows: BSK_SAg_CD38: BioMAP Diversity Plus: SAg Assay for CD38 Biomarker Activity (AID 2283087). To be noted: primary human HUVEC with PBMC; actives raise or lower the signal. The method, boiled down:
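Fluorescence ELISA of cell-surface CD38 served as the read-out, with either increase or decrease fitted against DMSO controls. Cells were a human umbilical vein endothelium plus PBMC co-culture under SEB/TSST-1 stimulation, measured 24 h after dosing.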

Read-out in a further experiment: CD40, CD40 (gene 958)
Nature of the experiment: BSK_SAg_CD40: BioMAP Diversity Plus: SAg Assay for CD40 Biomarker Activity (AID 2283088). The note with it: primary human HUVEC with PBMC; actives raise or lower the signal. The method, boiled down:
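CD40 is measured by fluorescence ELISA in an endothelial/PBMC primary human co-culture at 24 h post-dose. Fitting is bidirectional, DMSO baseline. Parallel SRB staining (560 nm) flags cytotoxicity.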

Read-out in another experiment: CD69, CD69 (gene 969)
Nature of the experiment: BSK_SAg_CD69: BioMAP Diversity Plus: SAg Assay for CD69 Biomarker Activity (AID 2283089). The note with it: primary human HUVEC with PBMC; actives raise or lower the signal. The method, boiled down: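 Primary human vascular co-culture (umbilical vein endothelium with peripheral blood mononuclear cells) exposed to test chemical for 24 h. CD69 levels quantified by fluorescence ELISA; DMSO served as negative control for bidirectional fitting.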

Read-out in experiment [7]: Monocyte Chemoattractant Protein-1 (MCP1), CCL2 (gene 6347)
Nature of the experiment: BSK_SAg_MCP1: BioMAP Diversity Plus: SAg Assay for Monocyte Chemoattractant Protein-1 (MCP1) Biomarker Activity (AID 2283090). To be noted: primary human HUVEC with PBMC; actives raise or lower the signal. Summed up:
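MCP-1 levels in the endothelial–PBMC SAg co-culture were quantified by ELISA at 24 h post-dosing; both increases and decreases versus DMSO scored. Cytotoxicity monitored by SRB total protein in parallel cultures.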

Read-out in experiment [8]: E-selectin (Homo sapiens) (UniProt P16581)
The experiment is described as follows: BSK_SAg_Eselectin: BioMAP Diversity Plus: SAg Assay for Eselectin Biomarker Activity (AID 2283091). The note with it: primary human HUVEC with PBMC; actives raise or lower the signal. Summed up: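 Cell-surface E-selectin is read by ELISA at 24 h in the SAg co-culture of HUVEC and PBMC. Curves are fitted in both directions relative to DMSO. Parallel SRB total-protein staining tracks overt toxicity.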

Read-out in experiment [9]: Monokine induced gamma interferon (MIG), CXCL9 (gene 4283)
Nature of the experiment: BSK_SAg_MIG: BioMAP Diversity Plus: SAg Assay for Monokine induced gamma interferon (MIG) Biomarker Activity (AID 2283092). The note with it: primary human HUVEC with PBMC; actives raise or lower the signal. The method, boiled down:
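Endothelial cells and PBMC were co-cultured, exposed to test chemicals, and sampled 24 h later. MIG was measured by ELISA, and responses were fitted in both directions relative to DMSO.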

Experiment [10] in a line: BSK_SAg_PBMCCytotoxicity: PBMC Cytotoxicity Assessment in the BioMAP Diversity Plus: SAg Assay (AID 2283093).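 Note: PBMC viability measured as Alamar Blue reduction fluorescence at 546/580 nm; fitted both ways against DMSO so a hit may be loss or gain of signal.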 The note with it: primary human HUVEC with PBMC. Summed up: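 Compound added to 75,000 PBMC/well for 1 h; SEB and TSST-1 then added at 20 ng/mL final each; 90 h incubation; Alamar Blue 6 h; read 546/580 nm ex/em. Activity fitted bidirectionally relative to DMSO baseline.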

Read-out in experiment [11]: Interleukin-8 (IL8), CXCL8 (gene 3576)
Nature of the experiment: BSK_SAg_IL8: BioMAP Diversity Plus: SAg Assay for Interleukin-8 (IL8) Biomarker Activity (AID 2283094). To be noted: primary human HUVEC with PBMC; actives raise or lower the signal. Summed up:
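Human umbilical vein endothelial cells co-cultured with peripheral blood mononuclear cells; IL-8 measured by ELISA 24 h after chemical dosing. Bidirectional concentration-response fitting used DMSO as negative control and activity baseline.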

Experiment [12] in a line: BSK_SAg_SRB: Viability Assessment in the BioMAP Diversity Plus: SAg Assay (AID 2283096).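 Note: cells read one day after compound addition; hits may be either gain or loss of signal compared with DMSO.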 To be noted: primary human HUVEC with PBMC. Summed up: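 Total protein by sulforhodamine B staining, 24 h after dosing, in HUVEC–PBMC co-culture; DMSO-referenced bidirectional fitting.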
Experiment [13] is described as follows: BSK_SAg_Proliferation: Cell Proliferation Assessment in the BioMAP Diversity Plus: SAg Assay (AID 2283095).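 Note: relative cell number as total protein by SRB absorbance in sub-confluent culture.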 To be noted: primary human HUVEC with PBMC. The method, boiled down:
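Human umbilical vein endothelial cells co-cultured with peripheral blood mononuclear cells; total protein measured by sulforhodamine B staining (0.1% SRB after 10% TCA fixation), absorbance at 560 nm, at 96 h. Bidirectional fit against DMSO baseline.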

E-selectin (Homo sapiens), sequence (P16581 whole entry, looked up): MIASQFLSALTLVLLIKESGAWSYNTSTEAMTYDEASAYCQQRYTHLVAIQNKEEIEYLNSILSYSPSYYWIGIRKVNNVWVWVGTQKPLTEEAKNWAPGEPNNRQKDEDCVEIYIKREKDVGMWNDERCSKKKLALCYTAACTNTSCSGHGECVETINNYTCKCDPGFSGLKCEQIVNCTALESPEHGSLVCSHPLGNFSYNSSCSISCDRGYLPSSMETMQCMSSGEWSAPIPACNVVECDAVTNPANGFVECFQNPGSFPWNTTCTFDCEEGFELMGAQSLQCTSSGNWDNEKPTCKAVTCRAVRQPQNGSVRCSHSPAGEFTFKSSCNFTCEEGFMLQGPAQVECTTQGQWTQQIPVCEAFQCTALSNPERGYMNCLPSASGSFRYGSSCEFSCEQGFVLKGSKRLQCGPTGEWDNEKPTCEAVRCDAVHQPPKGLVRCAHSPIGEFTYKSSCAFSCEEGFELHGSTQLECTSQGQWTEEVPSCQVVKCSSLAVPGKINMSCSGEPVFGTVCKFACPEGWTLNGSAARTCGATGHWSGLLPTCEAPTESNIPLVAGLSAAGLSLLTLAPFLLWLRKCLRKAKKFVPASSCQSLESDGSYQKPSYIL
Tumor necrosis factor (Homo sapiens), sequence (P01375 whole entry, looked up): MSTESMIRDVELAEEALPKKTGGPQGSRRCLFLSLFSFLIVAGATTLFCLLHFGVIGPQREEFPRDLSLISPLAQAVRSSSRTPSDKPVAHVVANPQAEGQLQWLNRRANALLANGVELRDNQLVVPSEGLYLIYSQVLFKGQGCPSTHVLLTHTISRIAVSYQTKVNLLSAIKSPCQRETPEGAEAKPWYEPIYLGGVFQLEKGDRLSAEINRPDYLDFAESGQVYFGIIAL

As to `CC(=O)/C=C/C1=C(C)CCCC1(C)C`, the outcome in [1], in experiment [2], in experiment [3], in [4], in experiment [5] and in experiment [6] was inactive. The outcome was “inactive” in the experiment with CD38, CD38 (gene 952); “inactive” with CD40, CD40 (gene 958); “inactive” in the experiment with CD69, CD69 (gene 969); “inactive” in experiment [7]; “inactive” in experiment [8]; “inactive” in experiment [9]. Further, the outcome in [10], in experiment [11] and in [12] was inactive.
Regarding `NCCNCCN`, the result in [1], in experiment [2], in experiment [3], in [4], in experiment [5] and in [6] was inactive. For the same molecule, the outcome with CD38, CD38 (gene 952) is “inactive”; in the experiment with CD40, CD40 (gene 958), “inactive”; with CD69, CD69 (gene 969), “inactive”; in [7] it was “inactive”; in [8] it was “inactive”; in experiment [9], “inactive”. For the same molecule, the result in [10], in experiment [11], in [13] and in experiment [12] was inactive.
On to `O=C(O)c1ccc([N+](=O)[O-])cc1`, for which the outcome in experiment [1], in experiment [2], in experiment [3], in experiment [4], in experiment [5] and in experiment [6] was inactive. Further, the outcome in the experiment with CD38, CD38 (gene 952) is “inactive”; with CD40, CD40 (gene 958), “inactive”; in the experiment with CD69, CD69 (gene 969), “inactive”; in experiment [7], “inactive”; in [8], “inactive”; in experiment [9] it was “inactive”. Also, the outcome in experiment [10], in experiment [11] and in experiment [12] was inactive.
Consider `CC[Si](OC(C)=O)(OC(C)=O)OC(C)=O`, for which the outcome in [1], in experiment [2], in [3], in experiment [4], in experiment [5] and in experiment [6] was inactive. The outcome in the experiment with CD38, CD38 (gene 952) is “inactive”; with CD40, CD40 (gene 958) it was “inactive”; with CD69, CD69 (gene 969) it was “inactive”; in experiment [7] it was “inactive”; in experiment [8] it was “inactive”; in [9], “inactive”. Besides, the result in [10], in experiment [11] and in experiment [12] was inactive.
For `CC(C)Oc1ccccc1O`, the outcome in experiment [1], in experiment [2], in [3], in experiment [4], in experiment [5] and in experiment [6] was inactive. Moreover, the outcome with CD38, CD38 (gene 952) is “inactive”; with CD40, CD40 (gene 958) it was “inactive”; with CD69, CD69 (gene 969) it was “inactive”; in [7], “inactive”; in experiment [8] it was “inactive”; in [9] it was “inactive”. Moreover, the result in [10], in [11] and in experiment [12] was inactive.
The AC50 is the concentration giving half of the maximal activity seen. For `CNC[C@H](O)c1cccc(O)c1`, the outcome was “inactive” in [1]; “inactive” in experiment [3]; “inactive” in experiment [4]; “inactive” in experiment [5]; “inactive” in experiment [6]; “inactive” with CD38, CD38 (gene 952). Also, the outcome with CD40, CD40 (gene 958) is “inactive”; with CD69, CD69 (gene 969), “inactive”; in experiment [7] it was “inactive”; in [8], “inactive”; in [9] it was “inactive”; in experiment [10], “inactive”. Further, the outcome in experiment [11] and in experiment [12] was inactive. In experiment [2], the AC50 was 167 nM (active).
Turning to `CCCCC(CC)COCCC#N` (stereo unspecified), the AC50 was 16 nM (active) in experiment [1] and 80.1 nM (active) in experiment [11]. The outcome in experiment [2] was “inactive”; in experiment [3], “inactive”; in experiment [4], “inactive”; in [5], “inactive”; in experiment [6] it was “inactive”; with CD38, CD38 (gene 952), “inactive”. Further, the outcome with CD40, CD40 (gene 958) was “inactive”; in the experiment with CD69, CD69 (gene 969) it was “inactive”; in experiment [7] it was “inactive”; in experiment [8], “inactive”; in experiment [9] it was “inactive”; in [10] it was “inactive”. Moreover, the result in experiment [12] was inactive.
